Data on ten molecules can be found in PubChem BioAssay (EPA / NIEHS).

Records with an inconclusive call do not appear. More than one record can exist for a structure, and the calls need not agree. Activity calls are given as the source filed them. Rule for the calls, unless noted: active = hit-call score of the fitted dose curve at least 0.9, where 1 is the maximum; inconclusive = response in the unintended direction; inactive = score below 0.9.

In assay [1] the target is Retinoic acid receptor alpha (Homo sapiens) (UniProt P10276). Description: ATG_DR5_RAR_CIS: Attagene CIS-FACTORIAL HepG2 Assay for human Retinoic Acid Receptor Alpha (RARE), DR5 submotif (AID 2282934; active = hit-call score of the fitted dose curve at least 0.9, where 1 is the maximum; inactive = score below 0.9). As to conditions: HepG2 Attagene cis-factorial RARE DR5 reporter, mRNA; actives raise or lower the signal. Summed up:
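Transient MRTU transfection of HepG2; 24 h compound treatment; TriZol RNA, oligo(dT) RT, PCR, FAM labelling, capillary electrophoresis. Bidirectional fit vs DMSO. Endogenous TF activity at DR5 RARE.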

For assay [2], the target named is Nuclear receptor subfamily 1 group I member 3 (Homo sapiens) (UniProt Q14994). Description: ATG_CAR_TRANS: Attagene TRANS-FACTORIAL HepG2 Assay for human Constitutive Androstane Receptor (CAR) (AID 2282969).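 Note: activators raise reporter mRNA above DMSO so AC50 marks induction.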 As to conditions: HepG2 Attagene TRANS-FACTORIAL CAR reporter. Summed up:
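Readout is reporter mRNA induction, quantified by fluorescent primer extension and capillary electrophoresis after RT-PCR. Cells were HepG2 transiently carrying chimeric NR-Gal4 constructs with GAL4-UAS reporters, treated for 24 h; activity scored upward from DMSO.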

The nature of assay [3]: ATG_M_19_TRANS: Attagene TRANS-FACTORIAL HepG2 Assay for M19 Transcription Factor (Internal Marker) (AID 2282974). Particulars: HepG2 Attagene TRANS-FACTORIAL M19 internal marker reporter. A digest of the protocol:
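Gain-of-signal in reporter mRNA, relative to DMSO, was scored from capillary electrophoresis fluorescence. HepG2 cells carried transiently transfected multiple reporter transcription units and were incubated with test chemicals for 24 h.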

Assay [4] addresses Oxysterols receptor LXR-alpha (Homo sapiens) (UniProt Q13133). Description: ATG_LXRa_TRANS: Attagene TRANS-FACTORIAL HepG2 Assay for human Liver X Receptor alpha (LXRa) (AID 2282980). As to conditions: HepG2 Attagene TRANS reporter, LXRa transactivation. Summed up: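 Transient HepG2 transfectants, 24 h dosing, RT-PCR/CE mRNA reporter quantitation; gain-of-signal vs DMSO.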
Assay [5] has as its target Hepatocyte nuclear factor 4-alpha (Homo sapiens) (UniProt P41235). Description: ATG_HNF4a_TRANS: Attagene TRANS-FACTORIAL HepG2 Assay for human Hepatocyte Nuclear Factor 4 alpha (HNF4a) (AID 2282982). As to conditions: HepG2 HNF4a transactivation reporter, mRNA readout. Summed up: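 Readout is fluorescent reporter-transcript fragments resolved by capillary electrophoresis after RT-PCR from HepG2 cells dosed for 24 h. Cells carried transfected GAL4-UAS reporter constructs measuring exogenous NR-GAL4 chimera activity; DMSO served as baseline.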

Assay [6] deals with Nuclear receptor subfamily 4 group A member 2 (Homo sapiens) (UniProt P43354). Description: ATG_NURR1_TRANS: Attagene TRANS-FACTORIAL HepG2 Assay for human Nuclear Receptor Related Protein 1 (NURR1) (AID 2282985). As to conditions: HepG2 Attagene TRANS reporter, mRNA readout. Summed up:
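Transient transfection of HepG2, human liver cells, with multiple GAL4-UAS reporter transcription units. Cells dosed 24 h, RNA isolated, reverse-transcribed, PCR-amplified, FAM-labelled, HpaI-digested, sized by capillary electrophoresis. DMSO served as negative control.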

Assay [7] concerns the target Nuclear receptor subfamily 1 group I member 2 (Homo sapiens) (UniProt O75469). Description: ATG_PXR_TRANS: Attagene TRANS-FACTORIAL HepG2 Assay for human Pregnane X Receptor (PXR) (AID 2283008). Summed up: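 HepG2 cells transiently transfected with multiple reporter units, here a PXR-GAL4 chimera driving a GAL4-UAS reporter; 24 h compound exposure. Reporter mRNA measured by RT-PCR, FAM labelling and capillary electrophoresis; gain of signal fitted against DMSO baseline.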

The target in assay [8] is human RAR-related Orphan Receptor gamma (RORg), RORC (gene 6097) (UniProt P51449). The experiment in a line: ATG_RORg_TRANS: Attagene TRANS-FACTORIAL HepG2 Assay for human RAR-related Orphan Receptor gamma (RORg) (AID 2283011). A digest of the protocol:
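Activity is scored as increase in GAL4-UAS reporter mRNA over DMSO, detected by fluorescent RT-PCR and capillary electrophoresis in HepG2 cells transiently expressing a RORg-Gal4 chimera, 24 h after dosing.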

Assay [9] deals with human Thyroid Receptor alpha (THRa1), THRA (gene 7067) (UniProt P10827). The experiment in a line: ATG_THRa1_TRANS: Attagene TRANS-FACTORIAL HepG2 Assay for human Thyroid Receptor alpha (THRa1) (AID 2283014). Summed up: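 First, HepG2 cells receive multiple GAL4-UAS reporter units and the chimeric receptor. They are then dosed for 24 h, after which RNA is reverse-transcribed, amplified, labelled, HpaI-cut and sized by capillary electrophoresis; gain relative to DMSO is scored.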

Assay [10] has as its target human Vitamin D Receptor (VDR), VDR (gene 7421) (UniProt P11473). Description: ATG_VDR_TRANS: Attagene TRANS-FACTORIAL HepG2 Assay for human Vitamin D Receptor (VDR) (AID 2283022). Summed up: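 Fluorescence of labelled reporter cDNA fragments, resolved by capillary electrophoresis, gives mRNA induction after 24 h treatment of HepG2 cells carrying transfected Gal4-fusion reporter units. Activity is fitted in the positive direction with DMSO as baseline.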

A short description of assay [11]: ATG_XTT_Cytotoxicity: Cytotoxicity Assessment in the Attagene TRANS-FACTORIAL HepG2 Assay (AID 2283584). Summed up: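 Transfect HepG2 with GAL4-UAS reporter units, dose compound, incubate 24 h, then measure viable cell number by XTT. Fit concentration response against DMSO baseline.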
The target in assay [12] is Cellular tumor antigen p53 (Homo sapiens) (UniProt P04637). The experiment in a line: TOX21_p53_BLA_p2_ratio: Tox21 HCT-116 p53 Agonism Beta-lactamase Assay, Ratio, Phase 2 (AID 2283592). A digest of the protocol: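 An inducible beta-lactamase reporter in HCT116 cells signals p53 pathway activation. After 16 h chemical exposure at 37C, cells load CCF4-AM substrate for 2 h at room temperature; activity is the cleaved/uncleaved emission ratio relative to DMSO.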
Chain of Cellular tumor antigen p53 (Homo sapiens) (P04637 whole entry, looked up): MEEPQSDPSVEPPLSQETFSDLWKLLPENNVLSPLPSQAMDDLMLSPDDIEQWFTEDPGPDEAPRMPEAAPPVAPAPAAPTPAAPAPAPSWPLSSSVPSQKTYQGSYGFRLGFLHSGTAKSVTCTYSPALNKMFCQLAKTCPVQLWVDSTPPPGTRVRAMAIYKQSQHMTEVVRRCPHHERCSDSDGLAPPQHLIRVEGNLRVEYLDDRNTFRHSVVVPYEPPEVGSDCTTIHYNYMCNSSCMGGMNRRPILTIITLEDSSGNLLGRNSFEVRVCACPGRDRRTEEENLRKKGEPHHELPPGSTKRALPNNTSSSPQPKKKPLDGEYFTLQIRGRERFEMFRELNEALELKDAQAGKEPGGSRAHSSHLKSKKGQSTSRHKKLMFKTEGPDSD

Assay [13] is described as follows: ACEA_ER_AUC_viability: ACEA Biosciences xCELLigence Real-Time Cell Analysis on Estrogen Receptor Agonism for Viability (AID 2283782).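 Note: continuous compound exposure with impedance area under curve over 80 h; hit means loss of impedance signal meaning reduced cell growth or viability.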 Summed up:
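T-47D; phenol red-free RPMI1640 + 10% CS-FBS; 8 conc., 1:4 serial, max 100 uM final, ≤0.5% DMSO; n = 2; continuous exposure; impedance monitored to 80 h post-dose; AUC vs DMSO.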

Assay [14] concerns the target Bile acid receptor (Homo sapiens) (UniProt Q96RI1). Description: ATG_IR1_CIS: Attagene CIS-FACTORIAL HepG2 Assay for human Nuclear Receptor Subfamily 1 Group H Member 4 (NR1H4), IR1 submotif (AID 2282946; active = hit-call score of the fitted dose curve at least 0.9, where 1 is the maximum; inactive = score below 0.9). Particulars: IR1 reporter transcription, actives raise or lower the signal. Summed up:
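Cells (human HepG2) carry transiently transfected cis-promoter reporter transcription units. Compounds are incubated 24 h, total RNA is reverse-transcribed and amplified, and labelled fragments are resolved by capillary electrophoresis. Curves use DMSO as baseline.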

Assay [15] addresses human RAR-related Orphan Receptor beta (RORb), RORB (gene 6096) (UniProt Q92753). Description: ATG_RORb_TRANS: Attagene TRANS-FACTORIAL HepG2 Assay for human RAR-related Orphan Receptor beta (RORb) (AID 2283010). Summed up:
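HepG2 cells transiently transfected with GAL4-UAS reporter units expressing chimeric NR-Gal4 protein; reporter mRNA measured 24 h after dosing by RT-PCR, 6-FAM labelling and capillary electrophoresis. Gain-of-signal fitted relative to DMSO baseline.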

Assay [16] is described as follows: CCTE_Harrill_HTTr_Viability_MCF7: CCTE's 6-hour Cell Viability Assessment for the High-Throughput Transcriptomics (HTTr) Platform, in MCF-7 cells cultured in DMEM + 10% fetal bovine serum, Harrill Lab (AID 2284010; active = hit-call score of the fitted dose curve at least 0.9, where 1 is the maximum; inactive = score below 0.9). Summed up:
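MCF-7 cells in DMEM + 10% FBS, 384-well, exposed 6 h to an eight-point dilution series. Membrane integrity scored by high-content imaging of propidium iodide exclusion; bidirectional fit versus DMSO.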

The nature of assay [17]: ATG_GAL4_TRANS: Attagene TRANS-FACTORIAL HepG2 Assay for GAL4 (Internal Marker) (AID 2282976). Particulars: HepG2 Attagene TRANS GAL4 internal marker reporter. A digest of the protocol: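 Fluorescence from capillary electrophoresis of labelled RT-PCR products quantifies reporter mRNA induction after 24 h dosing of HepG2 cells carrying transfected GAL4-UAS reporter transcription units. Vehicle DMSO serves as baseline.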

The nature of assay [18]: TOX21_p53_BLA_p5_viability: Viability Assessment in the Tox21 HCT-116 p53 Agonism Beta-lactamase Assay, Phase 5 (AID 2283600). A digest of the protocol:
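Counter-readout for cytotoxicity: ATP-dependent luminescence from CellTiter-Glo, read in the beta-lactamase wells after 30 min at RT, following a 16 h compound exposure at 37C.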

The nature of assay [19]: TOX21_p53_BLA_p3_viability: Viability Assessment in the Tox21 HCT-116 p53 Agonism Beta-lactamase Assay, Phase 3 (AID 2283593).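 Note: cells exposed to compound for 16 h before reading.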 Summed up:
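Cellular ATP was quantified by CellTiter-Glo luminescence, read after 30 min at room temperature. Beforehand, HCT116 cells (4000/well) received compound 5 h post-seeding, 217-fold diluted from DMSO, then incubated 16 h at 37C.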

The nature of assay [20]: TOX21_p53_BLA_p4_viability: Viability Assessment in the Tox21 HCT-116 p53 Agonism Beta-lactamase Assay, Phase 4 (AID 2283597).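 Note: hits lower the luminescence signal meaning cytotoxicity.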 A digest of the protocol:
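Compound exposure of HCT116 cells lasts 16 h at 37C, 5% CO2, with DMSO stocks diluted 217-fold. Cellular ATP is then quantified by CellTiter-Glo luminescence after 30 min at room temperature.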

Chain of human Vitamin D Receptor (VDR), VDR (gene 7421) (P11473 whole entry, looked up, the tested form may be a part): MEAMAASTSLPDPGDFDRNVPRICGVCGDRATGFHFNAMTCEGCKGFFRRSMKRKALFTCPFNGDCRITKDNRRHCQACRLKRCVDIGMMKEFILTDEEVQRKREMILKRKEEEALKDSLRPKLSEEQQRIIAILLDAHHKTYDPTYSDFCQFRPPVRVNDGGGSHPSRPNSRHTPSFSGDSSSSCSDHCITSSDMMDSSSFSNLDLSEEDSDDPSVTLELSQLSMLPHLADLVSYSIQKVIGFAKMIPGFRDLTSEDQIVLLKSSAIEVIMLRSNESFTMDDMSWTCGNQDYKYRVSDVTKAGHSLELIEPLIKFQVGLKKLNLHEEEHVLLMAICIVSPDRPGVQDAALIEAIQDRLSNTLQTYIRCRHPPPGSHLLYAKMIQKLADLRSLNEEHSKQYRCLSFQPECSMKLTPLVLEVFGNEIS
Chain of human RAR-related Orphan Receptor beta (RORb), RORB (gene 6096) (Q92753 whole entry, looked up, the tested form may be a part): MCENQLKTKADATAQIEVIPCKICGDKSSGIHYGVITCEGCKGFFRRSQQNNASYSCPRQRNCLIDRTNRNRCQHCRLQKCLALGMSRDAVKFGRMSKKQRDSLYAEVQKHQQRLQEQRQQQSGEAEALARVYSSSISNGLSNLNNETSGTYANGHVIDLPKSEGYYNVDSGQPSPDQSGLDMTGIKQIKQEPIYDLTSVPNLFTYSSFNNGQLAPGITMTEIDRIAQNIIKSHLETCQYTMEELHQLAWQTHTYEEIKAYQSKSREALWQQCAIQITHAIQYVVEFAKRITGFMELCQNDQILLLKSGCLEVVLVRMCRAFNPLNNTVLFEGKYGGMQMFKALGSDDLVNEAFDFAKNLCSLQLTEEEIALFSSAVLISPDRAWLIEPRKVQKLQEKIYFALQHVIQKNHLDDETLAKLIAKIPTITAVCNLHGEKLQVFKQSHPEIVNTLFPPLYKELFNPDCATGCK
Chain of Nuclear receptor subfamily 1 group I member 3 (Homo sapiens) (Q14994 whole entry, looked up, the tested form may be a part): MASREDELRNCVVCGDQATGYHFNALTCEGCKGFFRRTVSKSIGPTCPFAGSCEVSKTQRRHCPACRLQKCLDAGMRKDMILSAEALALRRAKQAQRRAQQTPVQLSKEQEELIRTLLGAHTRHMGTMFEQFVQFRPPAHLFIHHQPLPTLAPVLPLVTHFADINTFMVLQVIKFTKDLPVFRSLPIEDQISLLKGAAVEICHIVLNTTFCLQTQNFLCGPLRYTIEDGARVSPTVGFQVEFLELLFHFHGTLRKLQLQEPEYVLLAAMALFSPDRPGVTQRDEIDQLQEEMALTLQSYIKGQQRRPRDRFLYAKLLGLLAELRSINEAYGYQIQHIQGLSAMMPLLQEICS
Chain of Hepatocyte nuclear factor 4-alpha (Homo sapiens) (P41235 whole entry, looked up, the tested form may be a part): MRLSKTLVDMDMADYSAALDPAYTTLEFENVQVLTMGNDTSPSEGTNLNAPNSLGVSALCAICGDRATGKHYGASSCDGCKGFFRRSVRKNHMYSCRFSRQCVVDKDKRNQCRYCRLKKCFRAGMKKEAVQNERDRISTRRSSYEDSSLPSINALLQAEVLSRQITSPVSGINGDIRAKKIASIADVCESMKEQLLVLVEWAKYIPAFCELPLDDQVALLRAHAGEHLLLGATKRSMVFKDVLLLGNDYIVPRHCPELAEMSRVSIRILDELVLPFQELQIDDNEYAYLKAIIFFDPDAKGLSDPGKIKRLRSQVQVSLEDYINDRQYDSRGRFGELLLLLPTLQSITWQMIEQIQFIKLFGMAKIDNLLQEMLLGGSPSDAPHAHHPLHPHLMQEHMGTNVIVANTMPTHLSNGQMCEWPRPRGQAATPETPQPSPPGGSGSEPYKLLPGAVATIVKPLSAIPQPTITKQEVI
Chain of Nuclear receptor subfamily 1 group I member 2 (Homo sapiens) (O75469 whole entry, looked up, the tested form may be a part): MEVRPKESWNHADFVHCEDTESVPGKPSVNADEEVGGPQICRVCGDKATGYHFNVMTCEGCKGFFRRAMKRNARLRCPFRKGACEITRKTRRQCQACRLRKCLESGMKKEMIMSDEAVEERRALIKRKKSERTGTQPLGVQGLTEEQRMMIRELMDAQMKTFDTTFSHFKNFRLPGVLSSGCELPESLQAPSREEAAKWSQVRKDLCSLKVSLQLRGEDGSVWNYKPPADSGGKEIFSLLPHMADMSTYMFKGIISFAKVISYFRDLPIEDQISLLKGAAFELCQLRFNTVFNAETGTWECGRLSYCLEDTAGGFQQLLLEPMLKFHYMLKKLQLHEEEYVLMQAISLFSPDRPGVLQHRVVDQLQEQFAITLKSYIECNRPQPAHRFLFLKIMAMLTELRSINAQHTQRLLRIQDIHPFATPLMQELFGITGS
Chain of Bile acid receptor (Homo sapiens) (Q96RI1 whole entry, looked up, the tested form may be a part): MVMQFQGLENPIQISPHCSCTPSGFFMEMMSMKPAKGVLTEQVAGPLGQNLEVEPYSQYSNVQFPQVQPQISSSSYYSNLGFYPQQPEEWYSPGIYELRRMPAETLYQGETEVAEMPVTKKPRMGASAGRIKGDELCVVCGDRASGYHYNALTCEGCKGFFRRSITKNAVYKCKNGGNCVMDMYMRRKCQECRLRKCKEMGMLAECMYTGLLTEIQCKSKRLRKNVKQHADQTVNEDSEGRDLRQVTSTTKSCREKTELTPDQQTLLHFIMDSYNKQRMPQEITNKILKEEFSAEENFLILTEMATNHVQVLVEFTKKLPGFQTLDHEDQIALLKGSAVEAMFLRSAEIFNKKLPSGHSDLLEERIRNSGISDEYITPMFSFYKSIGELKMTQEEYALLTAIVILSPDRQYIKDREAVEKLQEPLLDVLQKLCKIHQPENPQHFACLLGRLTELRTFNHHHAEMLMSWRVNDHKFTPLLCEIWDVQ
Chain of human RAR-related Orphan Receptor gamma (RORg), RORC (gene 6097) (P51449 whole entry, looked up, the tested form may be a part): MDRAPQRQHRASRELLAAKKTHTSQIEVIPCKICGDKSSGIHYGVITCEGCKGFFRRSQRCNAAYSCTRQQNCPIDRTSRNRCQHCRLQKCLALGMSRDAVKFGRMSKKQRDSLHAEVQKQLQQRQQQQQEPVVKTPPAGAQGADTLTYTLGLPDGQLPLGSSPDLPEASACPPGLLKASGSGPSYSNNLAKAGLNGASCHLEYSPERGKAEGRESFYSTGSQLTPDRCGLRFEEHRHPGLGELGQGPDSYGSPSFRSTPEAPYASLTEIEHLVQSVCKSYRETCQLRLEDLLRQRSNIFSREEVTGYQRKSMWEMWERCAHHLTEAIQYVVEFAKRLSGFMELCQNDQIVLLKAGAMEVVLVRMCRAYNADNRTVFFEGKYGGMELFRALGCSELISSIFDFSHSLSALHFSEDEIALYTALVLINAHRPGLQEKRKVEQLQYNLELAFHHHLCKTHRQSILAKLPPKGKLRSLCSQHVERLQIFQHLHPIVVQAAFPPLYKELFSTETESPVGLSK
Chain of Retinoic acid receptor alpha (Homo sapiens) (P10276 whole entry, looked up): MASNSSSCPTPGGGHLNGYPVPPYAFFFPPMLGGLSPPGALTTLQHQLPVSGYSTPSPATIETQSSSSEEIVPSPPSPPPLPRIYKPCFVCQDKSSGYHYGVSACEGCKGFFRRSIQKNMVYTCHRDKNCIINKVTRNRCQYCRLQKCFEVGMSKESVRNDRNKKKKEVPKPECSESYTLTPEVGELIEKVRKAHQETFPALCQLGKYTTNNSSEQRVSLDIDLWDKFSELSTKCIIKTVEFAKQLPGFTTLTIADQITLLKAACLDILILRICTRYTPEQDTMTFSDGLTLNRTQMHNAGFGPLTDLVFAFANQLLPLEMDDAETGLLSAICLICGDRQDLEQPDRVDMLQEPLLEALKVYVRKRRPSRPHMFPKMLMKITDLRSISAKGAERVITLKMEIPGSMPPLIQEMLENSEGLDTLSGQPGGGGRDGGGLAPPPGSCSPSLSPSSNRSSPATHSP
Chain of Nuclear receptor subfamily 4 group A member 2 (Homo sapiens) (P43354 whole entry, looked up, the tested form may be a part): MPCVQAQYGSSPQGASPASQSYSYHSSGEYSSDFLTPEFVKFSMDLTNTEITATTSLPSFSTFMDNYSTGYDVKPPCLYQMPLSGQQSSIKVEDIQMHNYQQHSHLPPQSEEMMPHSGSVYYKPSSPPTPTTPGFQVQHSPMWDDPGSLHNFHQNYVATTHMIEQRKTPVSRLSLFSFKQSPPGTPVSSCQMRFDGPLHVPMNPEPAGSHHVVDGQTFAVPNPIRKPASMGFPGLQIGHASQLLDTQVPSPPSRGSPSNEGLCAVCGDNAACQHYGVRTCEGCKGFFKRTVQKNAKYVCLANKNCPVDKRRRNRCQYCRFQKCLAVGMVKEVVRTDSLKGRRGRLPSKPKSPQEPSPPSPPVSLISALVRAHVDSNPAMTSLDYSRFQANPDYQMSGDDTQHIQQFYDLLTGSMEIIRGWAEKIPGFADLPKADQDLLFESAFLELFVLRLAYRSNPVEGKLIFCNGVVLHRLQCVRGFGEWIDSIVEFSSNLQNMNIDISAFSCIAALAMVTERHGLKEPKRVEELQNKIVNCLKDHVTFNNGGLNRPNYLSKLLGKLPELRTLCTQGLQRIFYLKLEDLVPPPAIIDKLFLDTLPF

As usually defined, the AC50 is the concentration giving half of the maximal activity seen. Consider `C=CCc1ccc(OC(=O)Cc2ccccc2)c(OC)c1`, for which the molecule was classed as inactive in assay [1], in assay [2], in assay [3], in [4], in assay [5] and in assay [6]. The outcome in [8], in assay [9], in assay [10], in assay [11], in [12] and in assay [13] was inactive. Besides, the half-maximal activity concentration (AC50) in assay [7] is 11.8 µM (active).
Take `CN(N=O)c1ccccc1`: the result in assay [14], in assay [2], in [5], in assay [7], in assay [15] and in assay [10] was inactive.
`C[N+](C)(C)CC(=O)[O-]`: the molecule was called inactive in [6], in [15], in assay [8], in [9] and in assay [16].
As for `COc1ccc(CO)cc1`, the molecule was called inactive in assay [14], in [3], in [17], in [5], in [15] and in [8]. Also, the molecule was called inactive in assay [9], in assay [11], in assay [12], in [18] and in [16].
In the case of `CC(C)c1ccc(O)cc1`, the outcome in assay [1], in assay [2], in [7], in assay [15], in assay [10] and in assay [18] was inactive.
Consider `O=[N+]([O-])c1cc([N+](=O)[O-])c2ccccc2c1`, for which the call in assay [1], in [4], in [6], in [9], in assay [10] and in [12] was inactive. The outcome in [19], in assay [20] and in assay [18] was inactive. Moreover, in assay [7], the AC50 was 9.2 µM (active).
As for `CCN(CC)C(=S)S`, the molecule was classed as inactive in assay [6], in assay [15] and in assay [8]. Moreover, in assay [7], the AC50 was 3.68 µM (active).
On to `CC(C)COP(=O)(OCC(C)C)OCC(C)C`, for which the call in assay [14], in assay [10], in [11], in assay [19] and in assay [20] was inactive. Also, the AC50 in assay [7] was 1.52 µM (active).
Take `CC1OC(C)OC(C)O1` (stereo not drawn): the outcome in assay [14], in assay [3], in assay [17], in [7], in assay [15] and in assay [12] was inactive. Besides, the molecule was classed as inactive in assay [19], in [18] and in assay [13]. In addition, in assay [19], the AC50 is 42.6 µM (active).
In the case of `O=C(O)CCl`, the molecule was classed as inactive in assay [1], in assay [3], in assay [5], in [15], in [8] and in assay [11]. Moreover, the call in assay [13] was inactive.
